# Data reported in ChEMBL document CHEMBL3433997, “St. Jude Leishmania screening dataset” (2016).
# Key:
# Format in all cases: functional
# [1] = target: Solute carrier family 2, facilitated glucose transporter member 1 (Homo sapiens) (UniProt P11166); assay: ST_JUDE_LEISH: Cytotoxicity at 2uM final concentration against transgenic Leishmania Mexicana promastigotes LmGLUT1 that are glucose transport deficient and complemented with the human glucose transporter GLUT1. Activity is measured by DNA content using SYBR green in vitro
# Chain of Solute carrier family 2, facilitated glucose transporter member 1 (Homo sapiens) (P11166 whole entry): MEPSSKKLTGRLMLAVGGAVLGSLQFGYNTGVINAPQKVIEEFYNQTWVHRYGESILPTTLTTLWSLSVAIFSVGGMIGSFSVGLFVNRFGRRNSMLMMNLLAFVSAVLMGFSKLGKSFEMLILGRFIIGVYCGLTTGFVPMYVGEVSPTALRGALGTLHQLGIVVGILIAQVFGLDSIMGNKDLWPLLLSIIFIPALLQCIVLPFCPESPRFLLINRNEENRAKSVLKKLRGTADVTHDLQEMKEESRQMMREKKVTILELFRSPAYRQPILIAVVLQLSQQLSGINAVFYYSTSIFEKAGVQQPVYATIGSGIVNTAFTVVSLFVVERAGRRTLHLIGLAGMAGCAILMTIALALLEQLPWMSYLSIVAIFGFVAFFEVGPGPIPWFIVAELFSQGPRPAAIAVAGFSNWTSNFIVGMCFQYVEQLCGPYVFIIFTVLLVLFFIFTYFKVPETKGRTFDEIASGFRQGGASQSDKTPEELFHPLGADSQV
# [2] = target: Hexose transporter 1 (Plasmodium falciparum) (UniProt O97467); assay: ST_JUDE_LEISH: Cytotoxicity at 2uM final concentration against transgenic Leishmania Mexicana promastigotes LmPfHT that are glucose transport deficient and complemented with the Plasmodium falciparum hexose transporter. Activity is measured by DNA content using SYBR green in vitro
# [3] = target: Glucose transporter (Leishmania mexicana) (UniProt O61059); assay: ST_JUDE_LEISH: Cytotoxicity at 2uM final concentration against transgenic Leishmania Mexicana promastigotes LmGT2 that are glucose transport deficient and complemented with the L. Mexicana glucose transporter 2. Activity is measured by DNA content using SYBR green in vitro
SMILES,inhibition [1] [%],inhibition [2] [%],inhibition [3] [%]
Cc1ccc2c(=NN=Cc3ccc(Cl)cc3)cc(C)[nH]c2c1,4.64,4.7,2.66
CC(C)(C)c1nn(-c2ccccc2)c2[nH]c(=O)c(CNC3CCCC3)cc12,3.76,1.66,2.65
CCOc1ccccc1NC(=O)C(Sc1nc(C)cc(C)c1C#N)c1ccccc1 (stereo not drawn),6.11,3.77,6.45
CC(C)(CNC(=O)/C=C/c1ccc(C(F)(F)F)cc1)CNc1cc(=O)c2ccccc2[nH]1,1.07,-1.76,1.66
COc1ccc(CNC(=O)Nc2cc3cc(-c4ccc(CN(C)C)cc4)ccc3n3c(C)nnc23)cc1,4.84,2.93,3.32
O=C(NC1CC1)C1CCN(Cc2cc3ccccc3n2Cc2ccc(Cl)cc2)CC1,-2.52,-1.61,-1.79
